# Results published in PubChem BioAssay AID620 (Sanford-Burnham Center for Chemical Genomics, 2007).
# The whole screen tested about 87,000 compounds, of which about 360 (0.41%) were called active. The list comes from a sample in which actives are over-represented; it also holds similar structures and randomly drawn compounds. A number with no mark means an inactive call. No stated cut-off is given here; in the data, active means cytotoxicity above about 50%; inactive means the rest.
# Assay: cytotoxicity in HT1080 fibrosarcoma cells, cell-based, fluorescence readout (AID 620);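 further: cells exposed to compound overnight then 4 h with Alamar Blue; 0% = vehicle DMSO and 100% = killing control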
# Conditions: HT1080 viability, at 10 µM, hits give high values
row,Compound,cytotoxicity
1,Nc1cccc(Nc2nc(OC(C(F)(F)F)C(F)(F)F)nc(OC(C(F)(F)F)C(F)(F)F)n2)c1,-15.3%
2,Cc1oc2cc(O)cc(C)c2c(=O)c1-c1cnn(-c2ccccc2)c1,33.9%
3,O=C1CCC(=O)N1c1ccccc1-c1ccccc1,-0.5%
4,NC(=O)C(c1ccccc1)C1CCCCC1 (stereo unspecified),5.9%
5,Cn1cc(/C=N/n2cnc3sc4c(c3c2=O)CCCC4)c2ccccc21,-0.6%
6,COc1ccc(OCCSc2nnc3sc4ccccc4n23)cc1,-2.4%
7,CCC(=O)NCC(c1cccs1)N1CCOCC1 (stereo unspecified),-3.1%
8,O=S(=O)(C/C(=C/CO)S(=O)(=O)c1ccccc1)c1ccccc1,51.2% (active)
9,O=C(CSc1nnc(COc2ccc(Cl)cc2)o1)N1c2ccccc2CCc2ccccc21,62.4% (active)
10,Cc1sc2ncnc(NCC3CCCO3)c2c1C (stereo unspecified),-6.6%
11,COc1ccc(OC)c(NS(=O)(=O)c2ccc(N3CCCC3=O)cc2)c1,60.6% (active)
12,Cc1cccc2cc(CN(CCN3CCOCC3)C(=O)Nc3ccccc3F)c(=O)[nH]c12,13.6%
13,CCOc1ccccc1NC(=O)CN(c1cc(C)cc(C)c1)S(=O)(=O)c1c(C)noc1C,-7.8%
14,c1ccc(-n2nnnc2SCCCSc2nc3ccccc3s2)cc1,5.7%
15,CC(=O)c1cn(CC(=O)Nc2ccccc2C)c2ccccc12,-1.9%
16,O=C(Nc1cccc(Cl)c1)N(CCN1CCOCC1)Cc1cccc(Cl)c1,24%
17,COc1ccc(Br)cc1/C(C)=N/NC1=NCCN1,-8.6%
18,Cc1ccc(-c2csc3ncnc(NCCN4CCOCC4)c23)cc1,-10.9%
19,NS(=O)(=O)c1ccc(Nc2nc(-c3ccc4ccccc4c3)cs2)cc1,-2.9%
20,CCOC(=O)c1[nH]c(C)c(C(=O)Nc2ccc(C)cc2C)c1C,52.7% (active)
21,Cc1c(C(N)=O)sc2ncn(CC(=O)N3CCC(C)CC3)c(=O)c12,0.9%

row,Compound,cytotoxicity
1,Cc1[nH]nc(SCC(=O)N2CCC(C)CC2)c1[N+](=O)[O-],0.7%
2,CC(=O)Nc1ccccc1-c1nn[nH]n1,-11.5%
3,Cc1ccc(C)c(NC2=NC3(CCCCC3)N=C(N)N2)c1,4.3%
4,COc1cc(NC(=O)CN2C(=O)NC(C)(CC(C)C)C2=O)cc(OC)c1 (stereo unspecified),-7.9%
5,Cn1cc(/C=N/n2cnc3scc(-c4ccc(Cl)cc4)c3c2=O)c2ccccc21,57.8% (active)
6,O=C(C1CC1)N1CCCN(C(=O)C2CC2)CC1,1.3%
7,O=c1ccc(Cc2ccccn2)n[nH]1,-6.4%
8,COCc1[nH]nc2c1C(c1ccccc1Cl)C(C#N)=C(N)O2 (stereo unspecified),-4.4%
9,O=C(O)c1ccccc1C(=O)N1CCN(c2cccc(Cl)c2)CC1,8.7%
10,C=CCNC(=O)C12CC3(C)CC(C)(CC(C)(C3)C1)C2,-24.6%
11,Cc1ccc(N2CCN(S(=O)(=O)c3ccc(F)cc3)CC2)c(C)c1,-3.9%
12,CC1=C(C(=O)OCc2ccccc2)C(c2ccccc2OC(=O)c2ccc(I)cc2)NC(=O)N1CCCC(=O)O (stereo unspecified),-5.3%
13,Cc1ccc2nc(NCc3ccccc3)[nH]c2c1,63.1% (active)
14,CCOC(=O)c1c(C)[nH]c2cc(Br)c(OC)cc12,-9%
15,Cc1ccc2c(C)c(C(=O)Nc3nnc(C)s3)oc2c1,1.1%
16,CCCC(=O)N1CCN(c2ccc(NC(=O)c3cc4ccccc4o3)cc2Cl)CC1,69.8% (active)
17,CC(C)c1cc(Nc2cccc(O)c2)cc(C(C)C)c1O,2%
18,O=C(Nc1cc(Cl)ccc1O)C1CCCO1 (stereo unspecified),-2.4%
19,Cc1ccc2nc(SCC(=O)Nc3cc(C(F)(F)F)ccc3N3CCOCC3)[nH]c2c1,62.5% (active)
20,O=C(OC1CCS(=O)(=O)c2sccc21)c1ccccc1 (stereo unspecified),-6.9%
21,COc1ccc(OCCCC(=O)Nc2nncs2)cc1,8.3%

row,Compound,cytotoxicity
1,CCOc1ccc2nc(-c3ccccc3)[nH]c2c1,66.7% (active)
2,COc1cccc(-c2cc(C(=O)Nn3cnnc3)c3ccccc3n2)c1,11.6%
3,CCOC(=O)c1ccc2ncc(C(=O)OCC)c(NCc3ccco3)c2c1,1.9%
4,CN(C)CCCN1c2ccccc2Sc2ccc(C(F)(F)F)cc21,54% (active)
5,Cn1cnc([N+](=O)[O-])c1NC(C)(C)C,8.7%
6,COc1ccccc1CNC(=O)C(=O)NCC1CCCO1 (stereo unspecified),0.9%
7,COc1ccc(Cl)cc1S(=O)(=O)N1CCN(C(=O)c2cc(OC)c(OC)c(OC)c2)CC1,-2.5%
8,COCCNC(=O)C(c1cccs1)N(C(=O)Cn1nnc2ccccc21)c1ccccc1 (stereo unspecified),2.1%
9,CN1CCN(CCCN2c3ccccc3Sc3ccc(C(F)(F)F)cc32)CC1,7.7%
10,O=C(Nc1ccc(N2CCN(C(=O)c3ccco3)CC2)c(Cl)c1)c1cc2ccccc2o1,81.6% (active)
11,C=CCn1c(N2C(=O)CC(Cc3ccccc3)C2=O)nc2ccccc21 (stereo unspecified),5.8%
12,O=C(OCn1ncc(Br)c(Br)c1=O)c1ccccc1Cl,40%
13,O=C(OCn1ncc(Br)c(Br)c1=O)c1c(F)cccc1F,100% (active)
14,O=c1cc(-c2ccccc2)c2ccccc2[nH]1,-2.5%
15,Cc1ccc(NC(=O)C2(N(CC(C)C)C(=O)Cn3nnnc3N)CCCCC2)cc1,3%
16,Cc1cc(NC(=O)COC(=O)c2cccc(S(=O)(=O)N3CCOCC3)c2)no1,8.4%
17,COc1ccc([C@H]2[C@@H](C#N)[C@H](C#N)N3CCCN23)cc1,5.9%
18,O=C(OCC(=O)N1CCc2ccccc21)c1cccnc1Cl,-2.9%
19,CCc1nnc(NC(=O)CSc2nccn2-c2cccc(C)c2C)s1,-9.5%
